The text below walks through data of PubChem BioAssay (Tox21).

The structures appear in SMILES notation. Inconclusive results are not listed. A number with no mark means an inactive call. Calls come from the whole dose curve; as a rule, active = well fitted cell-killing curve with a large enough effect in the repeat runs (not every such curve was filed as active); inconclusive = weak or mixed curves, or effect the other way; inactive = no such curve, though single readings can be large or run the other way.
% is set by controls: 0 for no effect and ±100 for the full control effect.

The test in a line: qHTS assay to identify small molecule antagonists of the estrogen related receptor signaling pathway with the pleiotropic PPARgamma coactivator (PGC) from Tox21 10K library - cell viability counter screen (AID 1224840). Note: nearly all actives have a fitted effect of over 40% in size. Particulars: PGC/ERR reporter cells viability, CellTiter-Fluor, 17.5 h; series mostly up to 92.4 µM; viability change, negative = cytotoxic: at the top concentration. The procedure, abridged:
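PGC/ERR cells, 2,000/well; 6 h pre-incubation 37 C/5% CO2; cpd in DMSO via pin tool; 17.5 h 37 C; CellTiter-Fluor, 30 min; fluorescence.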
Background: qHTS replaces the single test concentration by a dilution series.
Take `CC(=O)Nc1ccc(C)cc1`: the “viability change, negative = cytotoxic” value was 4.82%.
As to `CCC1COC(=O)O1` (stereo not drawn), the “viability change, negative = cytotoxic” value was 9.67%.
On to `C[CH2][Ge]([Cl])([CH2]C)[CH2]C`, for which the “viability change, negative = cytotoxic” value is 5.46%.
Regarding `Cc1cccc(Nc2ccncc2S(=O)(=O)NC(=O)NC(C)C)c1`, the “viability change, negative = cytotoxic” value is 12.8% [at 42.5 µM].
Take `Oc1ccccc1Cc1ccccc1O`: the “viability change, negative = cytotoxic” value is 3.97%.
As for `CCCCCN(CCCOC)C(=O)C(CCC(=O)O)NC(=O)c1ccc(Cl)c(Cl)c1` (stereo not drawn), the “viability change, negative = cytotoxic” value was -2.85% [at 42.5 µM].
For `NS(=O)(=O)c1ccccc1OC(F)(F)F`, the “viability change, negative = cytotoxic” value was 4.1%.
Next, `CC(=O)OCCCc1ccccc1`: -1.68%; `CN[C@@H]1[C@@H](O)[C@@H](O[C@@H]2[C@H](O)[C@H](O[C@H]3OC(CN)=CC[C@H]3N)[C@@H](N)C[C@H]2N)OCC1(C)O` (stereo partly drawn): 22.7% [at 42.5 µM].
As for `CCC(C)(C)C1CCC(=O)CC1`, the “viability change, negative = cytotoxic” value is 3.98%.
The value for `Cc1ccccc1C` was 9.87%; that for `NC(=O)NNC(N)=O` was 7.39%; that for `CCCCCCCCCCCCCCCC(=O)NCCO` was 9.79% [at 42.5 µM].
As to `O=C(O)c1ccc(OCCN2CCCCC2)cc1`, the “viability change, negative = cytotoxic” value was 5.17% [at 42.5 µM].
Regarding `C=CCOc1c(Br)cc(Br)cc1Br`, the “viability change, negative = cytotoxic” value was 0.311%.
The value for `O=CN1CCOCC1` was 3.78%; that for `CCCCCCCCOC(C)=O` was 7.54%; that for `CC(C)COC(=O)COc1ccc(Cl)cc1Cl` was 4.82%.
Turning to `CCCCC(C)C(=O)O` (stereo not drawn), the “viability change, negative = cytotoxic” value is 13.5%.
As for `CCCCCCCCCCCCCCCCI`, the viability change, negative = cytotoxic was -0.222% [at 19 µM].
Consider `COc1ccc(NS(=O)(=O)c2ccc(N)cc2)nn1`, for which the “viability change, negative = cytotoxic” value was 5.86% [at 42.5 µM].
Regarding `O=c1[nH]c(=O)c2ccccc2o1`, the “viability change, negative = cytotoxic” value is -2.57% [at 42.5 µM].
Next, `CNCc1ccccc1`: 2.03% [at 42.5 µM].
As to `O=C(COCCOCCOCC(=O)Nc1c(I)cc(I)c(C(=O)O)c1I)Nc1c(I)cc(I)c(C(=O)O)c1I`, the “viability change, negative = cytotoxic” value is 11.4% [at 42.5 µM].
Next, `CCCCCCCCCCC`: -5.26%; `C=CCOc1c(Br)cc(C(C)(C)c2cc(Br)c(OCC=C)c(Br)c2)cc1Br`: 11.7% [at 42.5 µM]; `O=C(O)/C=C/c1ccccc1`: 6.75%.
For the molecule `C[C@H](CCC(=O)NCC(=O)O)[C@H]1CC[C@H]2[C@@H]3[C@H](O)C[C@@H]4C[C@H](O)CC[C@]4(C)[C@H]3C[C@H](O)[C@]12C`, the “viability change, negative = cytotoxic” value was -1.65%.
The value for `CCCOC(=O)CCCCC(=O)OCCC` was 3.79%.
Consider `CN(C)CCOCCN(C)CCO`, for which the “viability change, negative = cytotoxic” value was -0.378%.
Consider `CC(C)SCc1ccco1`, for which the “viability change, negative = cytotoxic” value is -0.184% [at 42.5 µM].
For the molecule `CCNC(=O)NCCCOc1cccc(CN2CCCCC2)c1`, the “viability change, negative = cytotoxic” value was -0.442% [at 42.5 µM].
Next, `COc1cc(C=O)ccc1OC(=O)C(C)C`: 0.958%; `O=C(Oc1ccccc1C(=O)O)c1ccccc1O`: -4.1% [at 42.5 µM].
As to `CCCCCCCCCCCCCCCCCCN(C)C`, the “viability change, negative = cytotoxic” value was 12.4% [at 42.5 µM].
The value for `O=C(O)CCNC(=O)c1ccccc1` was 0.671% [at 42.5 µM]; that for `CC(=O)Nc1ncc([N+](=O)[O-])s1` was -6.5% [at 42.5 µM].
Turning to `COc1cccc2sc(N)nc12`, the “viability change, negative = cytotoxic” value was -2.87%.
